Compounds with a hit are over-represented: about 2.3% of the library has one in this group of screens.
CCT modulator = changes cytosolic chaperonin activity; hit rate 0.3% among 360,000; purified chaperonin ATPase assay, HTRF ADP detection, 30 min; activity change, % (test concentration not listed), hits read low; AID 651819; in the data active means activity change below about -30%; further: on the % scale 0 is the no-effect control and ±100 the full control effect
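We incubate TRiC, 40 or 20 nM final, with library compounds at 76 uM and 10 uM ATP for 30 min at 37 °C. ADP formed is detected with Transcreener HTRF reagents after 30 min at room temperature.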
aSyn yeast inh = rescues yeast growth from alpha-synuclein toxicity; Yeast expressing alpha-synuclein, growth rescue, BacTiter-Glo, 24 h; Potency, µM (top dose mostly 46.1 µM), inactives show top-dose growth rescue (activation), actives largely listed as activators; hit rate 0.14% among 370,000; further: potency means the concentration at half of the fitted maximal effect; % of control where 0% means no effect; nearly all actives have a fitted effect of over 65% in size
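Screening used galactose-induced yeast with toxic alpha-synuclein levels, exposed to compound for 24 hr at 30 deg C. Cell growth, read with BacTiter-Glo luminescence, gave the measured signal.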
Abeta yeast res = restores growth of yeast expressing A-beta42 peptide. yeast expressing A-beta42, growth rescue, OD600, 48 h; response scale: 0% DMSO, 100% iron-clioquinol control. Potency, µM (titrated, usually from 46.1 µM), usual class: activators. hit rate 0.063% among 410,000. AID 1347071; further: potency means the concentration at half of the fitted maximal effect; nearly all actives have a fitted effect of over 55% in size
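Yeast A-beta toxicity model in growth medium with pinned compounds, 48 h at 30 C; growth read as absorbance at 600 nm. Normalized to FeCl3/clioquinol equimolar mix (positive) and DMSO (negative).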
TDP43 rescue = TDP-43 toxicity inhibition in yeast; TDP-43 expressing yeast growth rescue, BacTiter-Glo, 24 h; Potency, µM (top dose mostly 46.1 µM), inactives show top-dose growth rescue (activation), most hits filed as activators; hit rate 1.8% among 410,000; AID 652104; further: potency means the concentration at half of the fitted maximal effect; % of control where 0% means no effect; nearly all actives have a fitted effect of over 50% in size
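Yeast cells expressing TDP-43 under galactose induction are exposed to compounds for 24 hr at 30 deg C. BacTiter-Glo luminescence measures growth, so protective compounds score as activators.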
FUS yeast rescue = FUS proteinopathy suppression in yeast | Potency, µM (highest dose often 76.6 µM), hits mostly activators | S. cerevisiae FUS-expressing, growth rescue, OD600, 24 h | hit rate 0.24% among 390,000;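 further: potency means the concentration at half of the fitted maximal effect; plate controls were DMSO vehicle for no effect and reference control for full effect; nearly all actives have a fitted effect of over 55% in size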
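Read-out: OD at 600 nm after 24hr at 30C, reporting rescue of FUS-induced yeast toxicity. Cells at OD 0.005 in galactose (2%) minimal medium; compounds tested in a dilution series; CP55940 titration from 92uM final as control.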
MmCpn inh = inhibitors of Methanococcus maripaludis chaperonin TRiC (MmCpn). purified Mm-Cpn ATPase, ADP Transcreener TR-FRET. Potency, µM (highest dose often 76.9 µM), for the others: at the highest dose activity, negative = inhibition, actives largely listed as inhibitors. hit rate 0.031% among 330,000. AID 504842; further: potency means the concentration at half of the fitted maximal effect; on the % scale 0 is the no-effect control and ±100 the full control effect; nearly all actives have a fitted effect of over 80% in size
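Inhibition of chaperonin ATP hydrolysis is measured as reduced ADP production, detected by competitive TR-FRET in which signal falls with ADP. Final enzyme 25 nM and ATP 10 uM, reacted 30 min at 37°C.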
The depositor's hits bear a star; i = inactive; ? = inconclusive; . = not tested or not shown; ! = not confirmed by another sample; [ ] = dose if it differs, or a comment. Unless noted, the call rests on the fitted dose curve; in most records, active means well fitted curve in the direction sought with a large enough effect; inconclusive means small, poorly fitted or top-dose-only effect, or another doubt; inactive means no such curve, though single readings can be large; an effect the other way counts as inactive or inconclusive.

SMILES | CCT modulator | aSyn yeast inh | Abeta yeast res | TDP43 rescue | FUS yeast rescue | MmCpn inh
O=C(c1ccco1)N1N=C(c2ccccc2O)CC1c1cccs1 (stereo not given) | -1 | 15% | i | 35µM* | i | .
NC1=NC(=O)/C(=C\c2ccc(-c3ccccc3[N+](=O)[O-])o2)S1 | . | -2% | . | . | . | .
c1cc(-c2nnc3n2N=C(c2ccc4c(c2)OCO4)CS3)ccn1 | . | . | . | . | i | .
Cc1ccc(Cl)c2sc(N3CCN(C(=O)c4ccco4)CC3)nc12 | -1 | 13% | i | 29% | i | -1%
CC(C)C(NC(=O)c1ccccc1)C(=O)OCC(=O)N1CCN(c2ccccc2)CC1 (stereo not given) | 4 | -2% | i | 7% | i | 0%
CCCCC1(C)NC(=O)c2c(C)sc(C(=O)OCC)c2N1 (stereo not given) | 0 | 14% | i | 20µM* | i | -18%
CCOC(=O)Nc1ccc(OC(=O)Oc2ccc(NC(=O)OCC)cc2)cc1 | 0 | -5% | i | 5% | . | .
CCC1CCc2sc(C(=O)O)cc2C1 (stereo not given) | -2 | 18% | i | 14µM* | i | -5%
O=c1[nH]c2ccc(NCc3ccccc3F)cc2[nH]1 | . | . | i | 4% | i | .
COc1ccc(Cl)cc1S(=O)(=O)N1CCN(C(=O)c2ccco2)CC1 | 3 | 0% | i[9.22 µM] | 16% | i | 2%
COc1ccc(C2=CC(=O)C[C@H](c3ccc4c(c3)OCO4)C2)cn1 | -4 | 2% | i | 14% | i | 0%
CC(=O)C1(C(=O)NC2CCCC2)CC(c2ccccc2C(F)(F)F)=NO1 (stereo not given) | . | . | . | . | i | .
COc1ccccc1-c1nnc(-c2ccc(N3CCOCC3)cc2)o1 | 0 | 13% | i | 13µM* | i | -16%
CC(C)(C)N1C(=O)c2ccccc2NC(=O)N1Cc1ccccc1 | 0 | 2% | i | -1% | i | -5%
O=C(c1ccccc1)c1ccc2ccccc2c1 | -2 | -13% | i | -15% | i | .
Cc1cccc(NS(=O)(=O)c2ccc3[nH]c(=O)ccc3c2)c1C | . | . | i | -10%[9.22 µM] | i | .
Cc1cccc(-n2c(O)c(/C=N/NC(=O)c3ccccc3Cl)c3ccccc3c2=O)n1 | -46* | -2% | i | 3% | i | -2%
O=C(c1ccco1)N1CCC(c2nc(-c3ccc(F)cc3)no2)CC1 | -35* | 2% | i | -7% | i | 4%
CS(=O)(=O)N1CCC(C(=O)NCC2COc3ccccc3O2)CC1 (stereo not given) | . | . | . | . | i | .
CC(C)Oc1cccc(-c2csc(N3CCC(C(N)=O)CC3)n2)c1 | . | . | . | . | i | .
CCc1ccc(OCc2ccccc2C(=O)Nc2ccc3nc(C)cc(N)c3c2)cc1 | . | -18% | . | . | . | .
CCOC(=O)N1C(=O)[C@](c2ccc(Cl)cc2)(C(C)C)N1C(=O)OCC | -3 | -16% | i | 16µM* | i | 0%
COc1ccc([C@H]2CC(=O)C=C(c3cc(F)ccc3OC)C2)cc1 | 0 | 8% | i | ? | i | -3%
COc1cc2c(cc1OC)C(c1cc(-c3cc(Cl)ccc3Cl)oc1C)=NCC2 | . | 1% | . | . | . | .
O=C(NCCc1ccc(Cl)cc1)c1ccc(CSCc2cccc(Cl)c2)o1 | . | . | i | 20µM* | i | .
SMILES | CCT modulator | aSyn yeast inh | Abeta yeast res | TDP43 rescue | FUS yeast rescue | MmCpn inh
CN(C)c1ccc(C#Cc2ccc3cc(CCO)oc(=O)c3c2)cc1 | 1 | -12% | i | 3% | i | -25%
CCOC(=O)c1[nH]c2ccccc2c1NC(=O)c1cc(Cl)ccc1Cl | . | . | i | 3% | i | .
COCC(=O)N1CCC(C(=O)NC2CCCc3ccccc32)CC1 (stereo not given) | . | . | . | . | i | .
CCCNC(=O)C(Cc1ccccc1C)NC(=O)c1ccc(C#N)cc1 (stereo not given) | -38* | -1% | i | -8% | i | 1%
Cc1ccc(NC(=O)Cc2ccc(F)cc2)c(S(=O)(=O)N2CCOCC2)c1 | . | . | . | . | i | .
N#C/C(=C\c1ccc(Cl)cc1)C(=O)Nc1cccnc1 | 0 | -11% | 13µM* | 0%[1.82 µM] | i | 0%
COc1cccc(=O)c2c(C)n(C)c(C)c12 | 0 | 0% | i | 25% | 28µM* | -1%
O=C(NC1CCCCC1)NC1CCN(C(=S)NCc2ccco2)CC1 | -3 | -3% | i | -9% | i | -1%
CCOc1ccc(CNC(=O)c2c(C)nn(-c3ccc(F)cc3)c2-n2cccc2)cc1 | . | -4% | i | 14µM* | i | .
CC[C@@H](C)[C@H]1O[C@]2(CC[C@H]1C)C[C@@H]1C[C@@H](CC=C(C)[C@@H](O[C@H]3C[C@H](OC)[C@@H](O[C@H]4C[C@H](OC)[C@@H](O)[C@H](C)O4)[C@H](C)O3)[C@@H](C)C=CC=C3CO[C@@H]4[C@H](O)C(C)=C[C@@H](C(=O)O1)[C@]34O)O2 | . | 4% | . | . | . | .
CCCCN(CCCC)S(=O)(=O)c1ccc(C(=O)Nc2nnc(COC)o2)cc1 | 1 | ? | i | 13µM* | i | -2%
O=C(Nc1ccc(C(F)(F)F)cc1)C1CCN(c2cnccn2)CC1 | -1 | -8% | i | 16µM*! | i | -4%
O=C(NC(=S)Nc1ccc(-c2ccccc2)cc1)c1ccccc1 | 0 | 14% | i | -7% | i | .
CC1(C(=O)O)CCCN(C(=O)C2(c3ccc(Cl)cc3)CCCC2)C1 (stereo not given) | 1 | -8% | i | 18µM* | i | .
Cc1ccc(CCNC(=O)c2sc3nc4n(c(=O)c3c2C)CCCC4)cc1 | . | . | i | 16µM* | i | .
Cc1ccc(C)c(N2CCN(C(=O)CCC(=O)N3CCOc4ccc(Cl)cc43)CC2)c1 | 0 | ? | ? | ? | 25µM* | -5%
Cc1cc(Oc2ccccc2)nc(C#N)n1 | . | -5% | . | . | . | .
COC(=O)c1cc2c([nH]c1=O)CC(c1ccccc1)CC2=O (stereo not given) | . | 3% | . | . | . | .
CC1(C)CC(=O)N(CC(=O)N2CCN(Cc3ccc4c(c3)OCO4)CC2)c2ccccc2S1(=O)=O | . | . | . | . | i | .
Cc1cc2c(c(SCC(=O)N(C)c3ccccc3)n1)C(=O)OC2 | -2 | -3% | i | -1% | i | 1%
CC(=O)Nc1cccc(-c2nc3ccccc3s2)c1 | 0 | 8% | i | 8.9µM* | i | 2%
C=CCn1c(=S)[nH]c2scc(-c3cccs3)c2c1=O | 1 | 4% | i | ? | i | 50µM*
FC(F)(F)c1cccc(N2CCN(c3nc4ccccc4n4cnnc34)CC2)c1 | . | . | i | 22µM* | i | .
COc1ccc(OC)c(NC(=O)Nc2ccc(O)c3ccccc23)c1 | -3 | -3% | i | -32% | 28µM* | .
